Data published in PubChem BioAssay (NCATS).
Inconclusive results are not listed. The source made the active and inactive calls. Unless noted, calls follow the shape of the dose curve; as a rule, active = well fitted curve in the direction sought with a large enough effect; inconclusive = small, poorly fitted or top-dose-only effect, or another doubt; inactive = no such curve, though single readings can be large; an effect the other way counts as inactive or inconclusive.

Columns and labels:
[1] = Cell Viability - BJ (AID 421; calls by dose curve;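 also: potency is read from the fitted curve at half-maximal effect; cells exposed to compound for 40 hours at 37 °C before readout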); settings: BJ fibroblast viability, qHTS
Outline: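 Cytotoxicity in human BJ foreskin fibroblasts is scored as loss of cellular ATP after a 40-hour exposure, measured by luciferase luminescence. Controls are DMSO and 100 uM tamoxifen.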

[2] = Cell Viability - Jurkat (AID 426;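 active = dose-dependent loss of cell ATP signal giving a full or clear fitted curve, ranked by lower potency value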; also: potency is read from the fitted curve at half-maximal effect); settings: qHTS
Outline: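 Luminescent ATP read-out (CellTiter-Glo, 20 min at room temperature) after 40 hr compound exposure at 37 °C of Jurkat E6-1 cells, 5000/well. Decreased ATP taken as cytotoxicity; AC50 from standard Hill equation.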

[3] = Cell Viability - Hek293 (AID 427;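 active = compounds whose dose-response curve shows a full or clear partial loss of cell viability, called from curve shape rather than a numeric limit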;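 also: potency is read from the fitted curve at half-maximal effect; cells exposed to compound for 40 hours at 37 °C before reading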); settings: qHTS
Outline: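 qHTS, human embryonic kidney (adenovirus-transformed) cells; 40 hr cpd, 37 °C; CellTiter-Glo ATP luminescence. Norm: DMSO = 0, 100 uM tamoxifen = 100% inhibition. Hill-fit AC50.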

[4] = Cell Viability - HepG2 (AID 433; calls by dose curve;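 also: potency is read from the fitted curve at half-maximal effect; potency for ATP loss meaning cytotoxicity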); settings: qHTS
Outline: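 In this qHTS format, a 40 h, 37 °C compound incubation of HepG2 cells in complete medium precedes a 20 min CellTiter-Glo step at room temperature. Tamoxifen and doxorubicin serve as positive controls; Hill-equation fits yield AC50.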

[5] = Cell Viability - MRC5 (AID 434; calls by dose curve;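 also: potency is read from the fitted curve at half-maximal effect; potency reflects cytotoxicity seen as loss of intracellular ATP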); settings: MRC5 lung fibroblast viability, qHTS
Outline: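 Decrease in intracellular ATP, quantified by luciferase light output, reflects compound toxicity toward MRC5 cells exposed for 40 hr in complete culture medium. Concentration-response curves, scaled between DMSO and 100 uM tamoxifen, gave AC50 values.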

[6] = Cell Viability - SK-N-SH (AID 435; calls by dose curve; also: potency is read from the fitted curve at half-maximal effect); settings: SK-N-SH neuroblastoma cell viability qHTS
Outline: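 Human neuroblastoma line, 40 h exposure at 37 °C, ATP quantified via luciferase luminescence; DMSO and 100 uM tamoxifen define 0 and 100% inhibition for AC50 fitting.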

[7] = biological target: Mitogen-activated protein kinase 10 (Mus musculus) (UniProt Q61831); assay: JNK3 AlphaScreen Assay (AID 530; active = well fitted curve in either direction with a large enough effect, not every such curve was filed as active;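 also: kinase came from lysate of stimulated human HepG2 cells; signal reports phosphorylation of biotinylated GST-cJun 1-79 at Ser73 with 10 µM ATP; % is scaled to controls: 0 for no effect and ±100 for the full control effect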); settings: JNK3 lysate, c-Jun phosphorylation; series mostly up to 57.1 µM
Outline: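 Biotinylated GST-cJun(1-79) served as substrate for JNK3 in HepG2 lysates stimulated with IL-1beta and TNF-alpha. ATP was 10 uM final, pH 7.6. Ser73 phosphorylation was quantified by AlphaScreen (680 nm excitation).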

[8] = Cell Viability - N2a (AID 540); settings: N2a mouse neuroblastoma cell viability; activity change, negative = cytotoxicity: at 92.2 µM (top of the series);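 also: plate controls were DMSO alone for no effect and tamoxifen control for full effect; nearly all actives have a fitted effect of over 45% in size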
Outline: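 N2a mouse neuroblastoma, 1500 cells/well, 5 hr settle; compound 40 hr, 37 °C; CellTiter-Glo 20 min RT; luminescence; Hill-fit AC50.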

[9] = Cell Viability - NIH 3T3 (AID 541); settings: NIH 3T3 cell viability, qHTS; activity change, negative = cytotoxicity: at 92.2 µM (top of the series);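 also: plate controls were DMSO alone for no effect and tamoxifen positive control for full effect; nearly all actives have a fitted effect of over 25% in size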
Outline: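 qHTS format; 40 hr compound exposure, 37 °C; CellTiter-Glo luminescence (cellular ATP) read-out after 20 min at RT. Decrease in ATP = cytotoxicity; AC50 from standard Hill fit.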

[10] = Cell Viability - HUV-EC-C (AID 542); settings: HUV-EC-C endothelial cell viability, qHTS; series mostly up to 92.2 µM; also: % is scaled to controls: 0 for no effect and ±100 for the full control effect; nearly all actives have a fitted effect of over 35% in size
Outline: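 Luminescent ATP read-out (CellTiter-Glo, 20 min room temperature) after 40 hr compound treatment of HUV-EC-C cells at 37 °C. Concentration-response data fitted with the standard Hill equation to give AC50; tamoxifen and doxorubicin served as positive controls.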

[11] = Cell Viability - H-4-II-E (AID 543); settings: H-4-II-E rat hepatoma viability; series mostly up to 92.2 µM; also: % is scaled to controls: 0 for no effect and ±100 for the full control effect; nearly all actives have a fitted effect of over 35% in size
Outline: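 qHTS, rat hepatoma H-4-II-E, 1500 cells/well; 40 hr compound exposure, 37 °C; CellTiter-Glo ATP luminescence after 20 min RT; AC50 by standard Hill fit.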

[12] = Cell Viability - SH-SY5Y (AID 544); settings: SH-SY5Y neuroblastoma cell viability; viability change, negative = cytotoxic: at 92.2 µM (top of the series); also: nearly all actives have a fitted effect of over 55% in size
Outline: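 SH-SY5Y, 1500 cells/well, 5 hr pre-incubation 37 °C; cpd 40 hr 37 °C; CellTiter-Glo 20 min RT; luminescence (ATP) read. qHTS concentration-response, Hill fit → AC50. Tamoxifen, doxorubicin as positive controls.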

[13] = Cell Viability - Renal Proximal Tubule (AID 545); settings: renal proximal tubule cells viability, primary cells of rat origin; series mostly up to 91.7 µM; also: nearly all actives have a fitted effect of over 40% in size
Outline: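 In this qHTS format, normal rat kidney-derived proximal tubule cells in complete culture medium receive compound titrations, then sit 40 hours at 37 °C before luciferase-based ATP quantitation; potency is reported as AC50 from concentration-response curves.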

[14] = Cell Viability - Mesenchymal (AID 546); settings: mesenchymal cells viability, qHTS; series mostly up to 91.7 µM;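 also: cells exposed to compound for 40 hours before reading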
Outline: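 In this qHTS cytotoxicity format, glomerulus-derived human mesenchymal kidney cells received compound for 40 hr, then luciferase-based ATP quantitation. Concentration-response data were fitted with the Hill equation.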

[15] = Cellular Toxicity (caspase-3) HepG2 (AID 654); settings: HepG2 caspase-3 activation, luminescence; series mostly up to 92.2 µM;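 also: cells exposed to compound for 16 hours before reading; 0% = DMSO alone and 100% = caspase signal from 100 µM tamoxifen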
Outline: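 Luminescent Caspase-Glo 3/7 readout after 16 hr compound exposure of human hepatocellular carcinoma HepG2 cells at 37 °C; qHTS concentration-response, normalized DMSO = 0%, 100 uM tamoxifen = 100%; AC50 by standard Hill equation.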

[16] = Cellular Toxicity (caspase-3) Jurkat (AID 655); settings: Jurkat caspase-3 activation, luminescence; caspase-3 activation: at 92.2 µM (top of the series), DMSO = 0%, tamoxifen = 100%;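 also: cells exposed to compound for 16 h at 37 °C before reading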
Outline: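 qHTS in human Jurkat T-cell leukemia line: 16 hr compound treatment at 37 °C, caspase-3/7 activity measured by Caspase-Glo luminescence. AC50 derived from Hill equation.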

[17] = Cellular Toxicity (caspase-3) HUV-EC-C (AID 656); settings: HUV-EC-C cells, caspase-3 activation (apoptosis), vehicle = 0, 100 µM tamoxifen = 100%; series mostly up to 92.2 µM;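 also: cells exposed to compound for 16 h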
Outline: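 Concentration-dependent caspase 3/7 induction was assessed in HUV-EC-C cells exposed for 16 hours. Data scaled between DMSO and tamoxifen (100 uM) controls.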

[18] = Cellular Toxicity (caspase-3) SHSY5Y (AID 657); settings: SH-SY5Y caspase-3 activation, DMSO zero, 10 µM staurosporine = 100%; series mostly up to 91.7 µM;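 also: cells exposed to compound for 16 hours at 37 °C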
Outline: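 Readout: caspase-cleaved peptide-aminoluciferin substrate driving luciferase light in SH-SY5Y neuroblastoma cells after 16 h treatment. Response normalized to DMSO and 10 uM staurosporine controls.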

[19] = Cellular Toxicity (caspase-3) BJ (AID 658); settings: BJ fibroblasts, luminescence, normalized: DMSO 0%, staurosporine 100%; series mostly up to 91.7 µM
Outline: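 Plated BJ cells (1000/well) rested 5 hr, received compound for 16 hr at 37 °C, then Caspase-Glo 3/7 reagent for 1 hr at room temperature before luminescence reading.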

[20] = Cellular Toxicity (caspase-3) MRC-5 (AID 659); settings: MRC-5 cells, luminescence, normalized: DMSO 0%, 10 µM staurosporine 100%; series mostly up to 91.7 µM;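 also: cells exposed to compound for 16 h at 37 °C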
Outline: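 Apoptosis readout in MRC-5 cells: luciferase light generated after caspase 3/7 cleaves a peptide-aminoluciferin substrate, measured post 16 hr compound incubation at 37 °C.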

Cc1ccc2nc(-c3ccc(N)cc3)sc2c1S(=O)(=O)O
inactive: Potency [1] > 92 µM | Potency [2] > 92 µM | Potency [3] > 92 µM | Potency [4] > 92 µM | Potency [5] > 92 µM | Potency [6] > 92 µM | outcome [7] | activity change, negative = cytotoxicity [8] 3.3% | Potency [9] | Potency [10] | Potency [11] | Potency [12] | Potency [13] | Potency [14] | Potency [15] | caspase-3 activation [16] -10.6% | outcome [17] | outcome [18] | outcome [19] | outcome [20]

COC(=O)CCC(=O)OC
inactive: Potency [1] > 92 µM | Potency [2] > 92 µM | Potency [3] > 92 µM | Potency [4] > 92 µM | Potency [5] > 92 µM | Potency [6] > 92 µM | outcome [7] | activity change, negative = cytotoxicity [8] -1.63% | Potency [9] | Potency [10] | Potency [11] | Potency [12] | Potency [13] | Potency [14] | Potency [15] | caspase-3 activation [16] 1.38% | outcome [17] | outcome [18] | outcome [19] | outcome [20]

C1CCCC1
inactive: Potency [1] > 92 µM | Potency [2] > 92 µM | Potency [3] > 92 µM | Potency [4] > 92 µM | Potency [5] > 92 µM | Potency [6] > 92 µM | outcome [7] | activity change, negative = cytotoxicity [8] 7.78% | Potency [9] | Potency [10] | Potency [11] | Potency [12] | Potency [13] | Potency [14] | Potency [15] | caspase-3 activation [16] -0.234% | outcome [17] | outcome [18] | outcome [19] | outcome [20]

CC(=O)c1ccccn1
inactive: Potency [1] > 92 µM | Potency [2] > 92 µM | Potency [3] > 92 µM | Potency [4] > 92 µM | Potency [5] > 92 µM | Potency [6] > 92 µM | outcome [7] | activity change, negative = cytotoxicity [8] -1.85% | Potency [9] | Potency [10] | Potency [11] | Potency [12] | Potency [13] | Potency [14] | Potency [15] | caspase-3 activation [16] 12.2% | outcome [17] | outcome [18] | outcome [19] | outcome [20]

O=C(O)c1cccc([N+](=O)[O-])c1
inactive: Potency [1] > 92 µM | Potency [2] > 92 µM | Potency [3] > 92 µM | Potency [4] > 92 µM | Potency [5] > 92 µM | Potency [6] > 92 µM | outcome [7] | activity change, negative = cytotoxicity [8] -0.379% | Potency [9] | Potency [10] | Potency [11] | Potency [12] | Potency [13] | Potency [14] | Potency [15] | outcome [17] | outcome [18] | outcome [19] | outcome [20]
